Experimental findings from PubChem BioAssay (NCATS) are described below.

“And” between values parts separate entries of the source, which are not always exact repeats. Equal entries are not always repeated. Results filed as inconclusive are left out. The source made the active and inactive calls. Unless noted, calls come from the whole dose curve; as a rule, active = well fitted curve in the direction sought with a large enough effect; inconclusive = small, poorly fitted or top-dose-only effect, or another doubt; inactive = no such curve, though single readings can be large; an effect the other way counts as inactive or inconclusive.

A short description of assay [1]: Cellular Toxicity (caspase-3) N2a (AID 665).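 Note: compound exposure lasted 16 h at 37 °C before readout.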 The note with it: N2a cells, luminescence, normalized: DMSO 0%, 10 µM staurosporine 100%; at 92.2 µM (top of the series). The procedure, abridged: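 N2a cells, 1500/well, 5 h settle at 37 °C; cpd 16 h, 37 °C; Caspase-Glo 3/7, 1 h RT; luminescence. Norm: DMSO = 0, 10 uM staurosporine = 100%. AC50, Hill fit.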
Assay [2] is described as follows: MultiTox-Fluor Cytotoxicity Assay - LYMP1-002 - Live Cells (AID 955). Note: % is set by controls: 0 for no effect and ±100 for the full control effect. The procedure, abridged: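 Read-out is live-cell protease activity (cell-permeant GF-AFC substrate, fluorescence Ex/Em=405/510), where a decrease indicates acute toxicity. Human lymphoblastoid cells were treated 16 hours at 37 C in a concentration series, and AC50 values came from standard Hill modelling.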

Assay [3] is described as follows: Cell Viability - LYMP2-013 (AID 970).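 Note: cells exposed to compound for 24 h at 37 °C; 0% = DMSO only and full inhibition = tetraoctylammonium bromide control; nearly all actives have a fitted effect of over 55% in size.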 The procedure, abridged:
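qHTS; 2500 lymphoblastoid cells/well; 5 hr 37 C settle; cpd 24 hr 37 C; CellTiter-Glo, 30 min RT; luminescence. AC50 = Hill fit.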

A short description of assay [4]: Cell Viability - LYMP2-018 (AID 985).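 Note: compound exposure lasted 24 hr at 37 °C; plate controls were DMSO only for no effect and tetraoctylammonium bromide at 92 µM for full effect; nearly all actives have a fitted effect of over 50% in size.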 An outline of the steps:
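Luminescent ATP signal (CellTiter-Glo, read after 30 min at room temperature) reports viable cells after 24 hr compound treatment at 37 C. Concentration-response data were fitted to the standard Hill equation for AC50.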

A short description of assay [5]: Cell Viability - LYMP1-002 - Assay at 24 hr (AID 993). Note: % is set by controls: 0 for no effect and ±100 for the full control effect. The procedure, abridged:
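Cells plated 2500/well, 5 hr 37 C; compounds added, 24 hr 37 C; CellTiter-Glo added, 30 min RT; luminescence read. Tetraoctylammonium bromide positive control. Hill-equation AC50.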

Assay [6] is described as follows: qHTS assay for small molecule antagonists of peroxisome proliferator-activated receptor delta signaling (AID 588535; active = well fitted inhibition curve with a large enough effect in the signal ratio, with a control signal flat, not every such curve was filed as active; the % refers to the signal ratio;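 for max response: cells co-treated with a PPAR-delta agonist as stimulator during compound exposure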). As to conditions: HEK293T PPARd-UAS-bla, beta-lactamase FRET ratio, 18 h; 460 nm channel. An outline of the steps:
(§1)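 HEK293T PPAR-delta-UAS-bla cells, 4000/well, 2% charcoal/dextran FBS; 5 h 37 C; cpd titration; 18 h 37 C; CCF4 2 h RT; FI 460/530 nm; Hill fit → IC50, efficacy.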
On the technique in general: In qHTS, concentration-response curves come from the screen itself.

Assay [7] concerns the target Peroxisome proliferator-activated receptor delta (Homo sapiens) (UniProt Q03181). The assay is described as above. An outline of the steps: as §1
Assay [8] addresses Peroxisome proliferator-activated receptor gamma (Homo sapiens) (UniProt P37231). Nature of the assay: qHTS assay for small molecule antagonists of peroxisome proliferator-activated receptor gamma signaling (AID 588537; active = well fitted inhibition curve with a large enough effect in the signal ratio, with a control signal flat, not every such curve was filed as active; the % refers to the signal ratio;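 note: reporter cells co-stimulated with 50 nM rosiglitazone agonist during compound treatment; % of control where 0% means no effect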). The procedure, abridged: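 Antagonist mode, beta-lactamase reporter in HEK293; charcoal/dextran FBS 1%; 3000 cells/well, 37 C 6-6.5 h; cpd titration + rosiglitazone 50 nM final, 16 h 37 C; CCF4, 2 h RT; 460/530 nm; Hill fit → IC50, efficacy.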

The target in assay [9] is Retinoic acid receptor RXR-alpha (Homo sapiens) (UniProt P19793). Description: qHTS assay for small molecule agonists of retinoid X receptor alpha signaling (AID 588544; calls by dose curve;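 note: 0% = DMSO basal wells and 100% = reference agonist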).
Sequence of Retinoic acid receptor RXR-alpha (Homo sapiens) (P19793 whole entry, looked up): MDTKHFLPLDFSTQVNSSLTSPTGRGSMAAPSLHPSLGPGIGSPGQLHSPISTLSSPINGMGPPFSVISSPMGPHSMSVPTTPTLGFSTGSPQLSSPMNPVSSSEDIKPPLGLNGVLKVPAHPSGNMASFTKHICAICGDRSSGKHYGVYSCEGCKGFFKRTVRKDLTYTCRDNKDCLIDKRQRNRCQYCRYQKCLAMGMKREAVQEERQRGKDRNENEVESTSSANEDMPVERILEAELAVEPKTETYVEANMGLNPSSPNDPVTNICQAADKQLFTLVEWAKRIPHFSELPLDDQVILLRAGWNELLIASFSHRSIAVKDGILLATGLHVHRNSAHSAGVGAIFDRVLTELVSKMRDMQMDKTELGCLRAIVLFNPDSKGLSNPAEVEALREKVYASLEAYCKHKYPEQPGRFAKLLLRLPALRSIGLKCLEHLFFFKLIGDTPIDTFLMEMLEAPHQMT
Assay [10] is described as follows: qHTS assay for small molecule activators of the p53 signaling pathway (AID 651743; active = well fitted activation curve with a large enough effect in the signal ratio, not every such curve was filed as active; the % refers to the signal ratio; note: % of control where 0% means no effect). The note with it: HCT-116 p53RE-bla, beta-lactamase FRET ratio, 16 h; activation: stronger effect = higher value. The procedure, abridged:
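Read-out is fluorescence intensity from the LiveBLAzer B/G FRET substrate, added for 2 hours at room temperature after HCT-116 p53RE-bla cells had been incubated with compounds for 16 hours at 37 C.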

Assay [11] is described as follows: Cell Viability - SK-N-SH (AID 435; calls by dose curve;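 note: potency is the fitted concentration of half-maximal effect; compound exposure lasted 40 h at 37 °C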). The note with it: SK-N-SH neuroblastoma cell viability qHTS. An outline of the steps:
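Cells seeded at 1500 per well and incubated 5 hr at 37 °C. Compound added, then 40 hr at 37 °C. CellTiter-Glo added, 20 min at room temperature, luminescence read.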

Assay [12] can be described thus: Cell Viability - Mesenchymal (AID 546).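 Note: cells exposed to compound for 40 hours before reading; 0% = DMSO only and -100% = 100 µM tamoxifen.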 The procedure, abridged: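 AC50 values reflect the drop in intracellular ATP in a human kidney mesenchymal line derived from normal glomeruli. Treatment lasts 40 hr at 37 °C in complete medium, and the signal comes from CellTiter-Glo luminescence.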
Assay [13] in a line: Cell Viability - LYMP2-007 (AID 979).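 Note: cells exposed to compound for 24 h before reading; 0% = DMSO only and the negative end = 92 µM tetraoctylammonium bromide; nearly all actives have a fitted effect of over 60% in size.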 The procedure, abridged: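 Luminescent ATP signal (CellTiter-Glo) serves as the viability read-out after 24 hr compound treatment of lymphoblastoid cells in complete medium at 37 C. Concentration-response data were fitted to the Hill equation to give AC50 values.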
A short description of assay [14]: Cell Viability - LYMP2-010 (AID 981). Note: % is set by controls: 0 for no effect and ±100 for the full control effect; nearly all actives have a fitted effect of over 55% in size. The procedure, abridged:
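Luminescent ATP signal (CellTiter-Glo) served as the viability read-out. Cells of the human lymphoblastoid line were treated with compound over a concentration range for 24 hours at 37 C, and AC50 values came from Hill-equation modeling.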

Assay [15] in a line: qHTS assay for environmental chemicals that activate the Aryl hydrocarbon Receptor (AhR) signaling pathway (AID 651777). Note: % of control where 0% means no effect; nearly all actives have a fitted effect of over 15% in size. The note with it: 1A2-DRE human hepatoma cells, luciferase, 24 h; activation: stronger effect = higher value. The procedure, abridged:
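AhR activation is scored as a rise in luciferase from a stable DRE–CYP1A2 promoter construct in human hepatoma cells. Treatment lasts 24 hr at 37 C; detection uses One-Glo after 30 min at room temperature.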

Assay [16] can be described thus: Cellular Toxicity (caspase-3) Mesangial (AID 660).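 Note: combined caspase 3 and 7 activity read by Caspase-Glo luminescence; cells exposed to compound for 16 h before the caspase read.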 The procedure, abridged: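 Mesangial cells, 1000/well, 5 h settle at 37 °C; compound 16 h, 37 °C; Caspase-Glo 3/7 reagent 20 min RT; luminescence. Norm.: DMSO = 0%, tamoxifen 100 uM = 100%. AC50, Hill fit.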
Assay [17] in a line: MultiTox-Fluor Cytotoxicity Assay - LYMP1-001 - Live Cells (AID 947).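 Note: 0% = DMSO only and full inhibition = tetraoctylammonium bromide control.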
Assay [18] addresses Bile acid receptor (Homo sapiens) (UniProt Q96RI1). Description: qHTS assay for small molecule antagonists of farnesoid X receptor signaling (AID 588526; calls by dose curve; note: % is set by controls: 0 for no effect and ±100 for the full control effect). The procedure, abridged:
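Beta-lactamase reporter antagonist mode: HEK293T FXR-UAS-bla cells, titrated compound, CDCA stimulation, 16 h 37 C, CCF4 dye 2 h RT. Data normalized to CDCA 50 uM and DMSO; Hill-fit IC50.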

Assay [19] concerns the target Peroxisome proliferator-activated receptor gamma (Homo sapiens) (UniProt P37231). Nature of the assay: qHTS assay for small molecule agonists of peroxisome proliferator-activated receptor gamma signaling (AID 588536; active = well fitted curve in the direction sought with a large enough effect in the signal ratio, with a control signal flat, not every such curve was filed as active; the % refers to the signal ratio;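 note: 0% = DMSO basal wells and 100% = rosiglitazone at 2 µM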). The procedure, abridged:
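PPAR-gamma-UAS-bla HEK293 cells in medium with 1% charcoal/dextran-treated FBS were exposed to compounds for 16 h at 37 C. Beta-lactamase activity was read with CCF4 substrate (405 nm excitation, 460/530 nm emission).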

Sequence of Bile acid receptor (Homo sapiens) (Q96RI1 whole entry, looked up): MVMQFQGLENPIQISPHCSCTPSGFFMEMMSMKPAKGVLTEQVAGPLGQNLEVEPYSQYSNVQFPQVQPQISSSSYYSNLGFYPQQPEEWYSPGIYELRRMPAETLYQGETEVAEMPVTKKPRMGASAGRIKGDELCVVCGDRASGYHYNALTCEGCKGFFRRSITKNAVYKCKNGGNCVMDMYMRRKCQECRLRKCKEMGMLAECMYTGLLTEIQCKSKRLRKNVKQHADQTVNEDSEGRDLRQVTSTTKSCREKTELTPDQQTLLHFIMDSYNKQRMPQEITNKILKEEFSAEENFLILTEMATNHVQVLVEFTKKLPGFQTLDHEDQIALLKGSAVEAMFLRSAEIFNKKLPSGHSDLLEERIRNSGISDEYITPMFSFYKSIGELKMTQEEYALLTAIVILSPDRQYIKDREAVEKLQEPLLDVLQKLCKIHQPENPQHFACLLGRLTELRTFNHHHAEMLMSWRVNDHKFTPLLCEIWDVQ
Sequence of Peroxisome proliferator-activated receptor delta (Homo sapiens) (Q03181 whole entry, looked up): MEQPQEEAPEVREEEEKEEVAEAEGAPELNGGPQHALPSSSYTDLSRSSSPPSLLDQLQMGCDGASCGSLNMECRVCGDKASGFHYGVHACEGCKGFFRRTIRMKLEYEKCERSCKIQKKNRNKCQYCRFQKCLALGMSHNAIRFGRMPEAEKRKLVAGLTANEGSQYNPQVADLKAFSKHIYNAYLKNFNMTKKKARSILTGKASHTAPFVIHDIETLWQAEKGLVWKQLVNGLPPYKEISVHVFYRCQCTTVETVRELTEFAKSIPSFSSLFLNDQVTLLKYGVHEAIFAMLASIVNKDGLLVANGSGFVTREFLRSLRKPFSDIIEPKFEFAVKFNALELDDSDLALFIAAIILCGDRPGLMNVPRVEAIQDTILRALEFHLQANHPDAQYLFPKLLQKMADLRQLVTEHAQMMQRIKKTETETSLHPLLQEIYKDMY
Sequence of Peroxisome proliferator-activated receptor gamma (Homo sapiens) (P37231 whole entry, looked up): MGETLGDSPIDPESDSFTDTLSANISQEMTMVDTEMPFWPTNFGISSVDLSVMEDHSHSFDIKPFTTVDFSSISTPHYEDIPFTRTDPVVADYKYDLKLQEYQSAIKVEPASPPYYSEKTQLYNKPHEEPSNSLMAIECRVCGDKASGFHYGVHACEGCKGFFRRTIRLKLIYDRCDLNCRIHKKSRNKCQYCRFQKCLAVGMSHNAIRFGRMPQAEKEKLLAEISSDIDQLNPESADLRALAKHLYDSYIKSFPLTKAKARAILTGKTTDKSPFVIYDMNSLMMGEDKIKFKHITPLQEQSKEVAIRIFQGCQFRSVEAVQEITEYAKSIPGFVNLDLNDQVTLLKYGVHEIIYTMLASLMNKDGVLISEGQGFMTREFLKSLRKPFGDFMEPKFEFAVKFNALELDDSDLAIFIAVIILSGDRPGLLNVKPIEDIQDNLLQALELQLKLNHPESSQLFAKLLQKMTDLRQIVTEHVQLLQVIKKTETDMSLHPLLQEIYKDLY

For the compound `C=C(Cl)Cl`, the caspase-3 activation in assay [1] is 1.75% (inactive). Besides, the call in assay [2] was inactive. The Potency entry in assay [3], in assay [4], in assay [5], in assay [7], in assay [8] and in assay [9] was “inactive” each time. Moreover, the max response in assay [6] is -8.55%. In assay [10], the activation is -1.18% (inactive).
On to `COc1ccc(C=O)cc1OC`, for which the Potency in assay [11] was > 92 µM (inactive). For the same compound, in assay [12], the outcome was inactive. For the same compound, the Potency result in assay [3], in assay [13], in assay [14], in assay [8] and in [9] was “inactive” in each case. Also, the activation in assay [15] is 0.671% (inactive) and 1.28% (inactive).
As for `Cc1cccc(C#N)c1`, the Potency in assay [11] was > 92 µM (inactive). Besides, the outcome in assay [12], in assay [16], in assay [18] and in assay [19] was inactive. Further, the caspase-3 activation in [1] is -2.05% (inactive). Moreover, the Potency result in [17], in assay [13], in assay [4] and in assay [7] was “inactive” each time. The max response in assay [6] was 57%. The activation in assay [10] was -3.72% (inactive).
For `CCOP(=S)(OCC)SCSC(C)(C)C`, the Potency in assay [11] was > 92 µM (inactive). The caspase-3 activation in assay [1] was -3.31% (inactive). Moreover, the Potency result in assay [4], in [5], in assay [7] and in assay [8] was “inactive” in each case. Besides, the max response in assay [6] was 18.1% and -40.8%. For the same compound, the compound was called inactive in [19]. In assay [15], the activation was 0.254% (inactive) and 2.38% (inactive).
Consider `O=NN(c1ccccc1)c1ccccc1`, for which the Potency in assay [11] is > 92 µM (inactive). The compound was called inactive in assay [12] and in assay [18]. In addition, the Potency entry in [17], in [3], in assay [13], in assay [14], in [4] and in assay [5] was “inactive” throughout. In addition, the Potency entry in [7] and in assay [8] was “inactive” in each case. Also, the max response in [6] turned out to be 35.3%. For the same compound, the activation in [15] was 0.195% (inactive) and 0.974% (inactive).
In the case of `NC(=S)Nc1ccccc1`, the compound was called inactive in assay [12], in assay [16] and in [18]. For the same compound, the caspase-3 activation in [1] was -3.2% (inactive) and -1.82% (inactive). For the same compound, the Potency entry in assay [17], in [14], in assay [4], in assay [5], in [7] and in assay [8] was “inactive” throughout. Besides, the Potency entry in [9] is “inactive”. The max response in assay [6] is -9.7% and -15%.
In the case of `O=C(Cl)/C=C/C(=O)Cl`, the call in assay [16], in [2] and in assay [18] was inactive. Moreover, in assay [1], the caspase-3 activation was -4.67% (inactive). In addition, the Potency result in [3], in [13], in [14], in [8] and in [9] was “inactive” each time. Moreover, the activation in [10] was -2.72% (inactive); in [15] it was -0.935% (inactive).
For the compound `O=C(Cl)C(Cl)(Cl)Cl`, the Potency in assay [11] was > 92 µM (inactive). The outcome in [12], in assay [16], in [2], in [18] and in assay [19] was inactive. Moreover, in assay [1], the caspase-3 activation is 0.525% (inactive). Further, the Potency result in assay [17], in assay [3], in assay [13], in [14], in assay [5] and in assay [7] was “inactive” in each case. Also, the Potency entry in [9] is “inactive”. Also, the max response in assay [6] worked out at 6.34%.
In the case of `C=C(C)C#N`, the compound was classed as inactive in assay [12], in assay [16] and in assay [18]. For the same compound, the caspase-3 activation in assay [1] is -1.66% (inactive). In addition, the Potency result in assay [17], in assay [4] and in assay [5] was “inactive” throughout. In addition, the activation in assay [10] is -0.28% (inactive) and -1.48% (inactive).
For `ClC(Cl)=C(Cl)Cl`, the Potency in [11] is > 92 µM (inactive). In addition, the Potency result in [17], in [3], in assay [13], in [4], in [5] and in assay [8] was “inactive” in each case. In [9], the Potency entry is “inactive”. Also, in assay [18], the outcome was inactive.
As for `CC(=O)[O-].CC(=O)[O-].O.O.O.[Pb+2]`, in [11], the Potency was > 92 µM (inactive). Further, the compound was classed as inactive in assay [12] and in [16]. Besides, in assay [1], the caspase-3 activation was 0.731% (inactive) and -2.95% (inactive). Also, the Potency result in assay [17], in assay [4], in assay [5] and in [9] was “inactive” in each case.
Regarding `BrCCBr`, the call in assay [12], in assay [16], in assay [2] and in [19] was inactive. Besides, the caspase-3 activation in assay [1] was -3.9% (inactive). The Potency entry in [3], in [13], in [14], in [7], in [8] and in assay [9] was “inactive” throughout. Besides, the max response in [6] is -6.18% and 14.8%. Further, the activation was -3.11% (inactive) and 0.969% (inactive) in assay [10]; -1.12% (inactive) and 0.568% (inactive) in assay [15].
